CtBP-E1A inh: CtBP/E1A binding inhibition; AlphaScreen GST-E1A/His-CtBP binding, 1536-well; hits give low values; activity change, % (test concentration not listed); hit rate 0.49% among 340,000; in the data active = activity change below about -65%; inconclusive = mostly about -30% to -63%; note: % is set by controls: 0 for no effect and ±100 for the full control effect
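Steps: dispense buffer (Tris pH 8.0, NaCl 300 mM, TCEP 1 mM, BSA, Tween 20); add 5X protein mix (GST-E1A, His-CtBP, 125 nM each); pin 23 nL compound; 2 h at 37 °C, dark; add 5X beads (50 ug/mL); 1 h; read.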
HP1b chromo inh: HP1-beta chromodomain-methylated histone interaction inhibition | P83916 | AlphaScreen HP1-beta / biotin-H3K9me3 peptide binding | Potency, µM (series often up to 114 µM), for the others: at the top dose activity change, negative = inhibition, most hits filed as inhibitors | hit rate 0.56% among 390,000 | AID 540317; note: potency is the fitted concentration of half-maximal effect; nearly all actives have a fitted effect of over 70% in size
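AlphaScreen: HP1-beta (50 nM) preformed 30 min with biotin-H3(1-18)K9me3 peptide (50 nM) in PBS pH 7.4, 0.01% Tween-20. Compound added for 30 min at RT, then streptavidin donor/nickel chelate acceptor beads (10 ug/mL) for 30 min.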
BAZ2B block: blocks human BAZ2B. Q9UIF8. AlphaScreen BAZ2B-H3K14Ac peptide displacement. Potency, µM (titrated, usually from 114 µM), inactives show at the highest dose activity change, negative = inhibition, usual class: inhibitors. hit rate 4.4% among 360,000. AID 504333; note: potency is the fitted concentration of half-maximal effect; % is set by controls: 0 for no effect and ±100 for the full control effect; nearly all actives have a fitted effect of over 60% in size
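Compounds, titrated to a top concentration of 110 uM, were incubated 30 min at room temperature with preformed BAZ2B/acetyl-K14 H3 peptide complex (50 nM each). Proximity signal was measured by AlphaScreen after 20 min with beads.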
G9a block: G9a (human) methyltransferase inhibition | Q96KQ7 | G9a H3K9 monomethylation, AlphaScreen, 2 h | hit rate 8.8% among 350,000 | Potency, µM (series often up to 102 µM), for the others: top-dose activity, negative = inhibition, most hits filed as inhibitors; note: potency is the fitted concentration of half-maximal effect; % is set by controls: 0 for no effect and ±100 for the full control effect; nearly all actives have a fitted effect of over 75% in size
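Methyltransferase reactions run at room temperature for 2 h (20 nM enzyme, 500 nM biotin-H3K9 peptide, 20 uM SAM) after a 15 min compound preincubation; product detected by AlphaScreen beads and anti-H3K9me1 antibody.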
JMJD2A Tudor: blocks the human JMJD2A Tudor domain; AID 504339; AlphaScreen JMJD2A-Tudor / H3K4me3 peptide binding; hit rate 4.4% among 390,000; O75164; Potency, µM (series often up to 114 µM), without a hit: at the top dose activity change, negative = inhibition, usual class: inhibitors; note: potency is the fitted concentration of half-maximal effect; % is set by controls: 0 for no effect and ±100 for the full control effect; nearly all actives have a fitted effect of over 50% in size
Six1-Eya2 blk: Six1/Eya2 interaction inhibition. Q15475+O00167. AlphaScreen GST-Six1/His-Eya2 binding, biochemical; hits give low values. activity change, % (test concentration not listed). hit rate 0.56% among 360,000. AID 651725; in the data active = activity change below about -65%; inconclusive = mostly about -30% to -63%; note: % is set by controls: 0 for no effect and ±100 for the full control effect
Target sequence (O00167 whole entry, looked up): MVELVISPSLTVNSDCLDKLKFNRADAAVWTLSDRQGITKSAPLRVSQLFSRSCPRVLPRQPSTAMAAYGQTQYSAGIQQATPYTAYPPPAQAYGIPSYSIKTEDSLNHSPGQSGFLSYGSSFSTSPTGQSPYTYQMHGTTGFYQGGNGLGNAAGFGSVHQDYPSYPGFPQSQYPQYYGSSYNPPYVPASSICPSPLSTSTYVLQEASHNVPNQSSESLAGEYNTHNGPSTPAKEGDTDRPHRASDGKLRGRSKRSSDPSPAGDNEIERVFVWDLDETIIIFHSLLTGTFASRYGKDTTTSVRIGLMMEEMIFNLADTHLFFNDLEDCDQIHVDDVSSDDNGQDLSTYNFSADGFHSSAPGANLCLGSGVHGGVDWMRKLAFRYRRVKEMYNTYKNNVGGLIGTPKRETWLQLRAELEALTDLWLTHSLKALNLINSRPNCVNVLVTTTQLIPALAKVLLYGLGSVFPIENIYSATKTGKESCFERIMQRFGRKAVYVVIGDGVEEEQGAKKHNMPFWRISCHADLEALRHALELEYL
Target sequence (Q15475 whole entry, looked up): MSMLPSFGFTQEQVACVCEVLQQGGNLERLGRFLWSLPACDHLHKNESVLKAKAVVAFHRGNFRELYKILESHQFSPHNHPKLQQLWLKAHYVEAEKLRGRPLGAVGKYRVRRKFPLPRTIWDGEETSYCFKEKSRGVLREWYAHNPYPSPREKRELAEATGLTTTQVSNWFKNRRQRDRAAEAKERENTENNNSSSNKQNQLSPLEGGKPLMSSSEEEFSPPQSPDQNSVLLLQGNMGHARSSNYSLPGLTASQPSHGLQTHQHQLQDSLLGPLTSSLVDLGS
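Compounds are tested against tagged Six1 and Eya2 proteins bridged by glutathione donor and nickel acceptor beads; after a one-hour incubation at 37 °C without light, AlphaScreen emission is recorded.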
* = called active by the depositor; ? = inconclusive; / = no result shown; [ ] = another dose, or the depositor's remark. Rows were chosen to be rich in hits. Some 10% of all compounds tested hit in one or more screens of this group. Unless noted, calls come from the whole dose curve; as a rule, active = well fitted inhibition curve with a large enough effect; inconclusive = small, poorly fitted or top-dose-only effect; inactive = no such curve, though single readings can be large or run the other way.

SMILES | CtBP-E1A inh | HP1b chromo inh | BAZ2B block | G9a block | JMJD2A Tudor | Six1-Eya2 blk
Cn1c(/C(C#N)=C/c2ccccc2Br)nc2ccccc21 | / | 40% | 10% | 0.4µM* | -17% | /
Cc1cc(C)c2c(N)c(C(=O)NCC3CCCCC3)sc2n1 | -3 | 64% | 9% | ? | 9% | -8
Cc1cccc(C(C)(C)C)c1OCCN1CCCC1 | -14 | ? | -9% | 25µM* | 4.5µM* | -13
CCCC(c1nnnn1Cc1ccco1)N1CCN(c2cc(Cl)ccc2C)CC1 (configuration not stated) | -1 | 30% | -31% | -13% | -32% | -14
N#Cc1nc(Cc2cccc3ccccc23)oc1N1CCC(C(N)=O)CC1 | -3 | -4% | -39% | -14%[59 µM] | -35% | -5
CCCS(=O)(=O)N1CCN(Cc2c[nH]c3ccccc23)CC1 | -10 | ? | 50µM* | 25µM* | 22µM* | 4
Cc1cc(C)c2c(C)c(C(=O)Nc3c(C)n(C)n(-c4ccccc4)c3=O)oc2c1 | -3 | 35% | 1% | 71µM* | -11% | -5
CCCn1[nH]cc(SC)c(=O)c1=O | 6 | -11% | ? | ? | 25µM* | 0
O=C(/C=C/N1CCOCC1)c1cc2ccccc2o1 | 0 | 28% | 2% | 10µM* | -18% | -7
O=C(/C=C/c1ccc(F)cc1)c1ccc(N2CCOCC2)cc1 | -4 | 15% | -13% | 3% | -8% | 5
O=C(COC(=O)/C=C/c1ccccc1)Nc1cccnc1Cl | -6 | 21% | 8% | 50µM* | 1% | 6
O=C1N=c2ccc(Br)cc2=C1c1sc(=S)n(NS(=O)(=O)c2ccccc2)c1O | 2 | ? | 20µM* | 16µM* | 50µM* | -8
COc1ccc(CCNCc2ccccc2N2CCCC2)cc1 | -12 | -5% | 56µM* | ? | 20µM* | 8
CSc1cccc(NC(=S)N2CCC(N(C)C3CCCCC3C)CC2)c1 (configuration not stated) | -5 | 5% | ? | 50µM* | -21% | -18
Cc1ccc(S(=O)(=O)NNC(=O)c2sc(=S)n(C)c2C)cc1 | 4 | 29% | -33% | ? | 3.5µM* | 18
COc1ccc(NC(=O)CSc2ccc(-c3cccnc3)nn2)c(OC)c1 | -2 | 12% | -14% | / | -15% | -9
O=C(CSc1ncn[nH]1)c1ccc2c(c1)OCO2 | 6 | 26% | 11% | 6%[12.7 µM] | 32µM* | 0
Cc1cccc(NC(=O)Cn2cc(C(=O)C3CCCCC3)c3ccccc32)c1C | / | 21% | -15% | 10%[59 µM] | -4% | /
Cc1cc(C(=O)OCC(=O)NC2CCCCC2C)c2ccccc2n1 (configuration not stated) | 1 | 41% | / | / | -4% | -2
Cc1ccc2nc(-c3ccco3)c(CC(C)(C)C)n2c1 | -26 | / | / | / | / | -6
COc1ccc(N(C)S(=O)(=O)c2ccc(C)cc2)c([N+](=O)[O-])c1 | -4 | 7% | -29% | ? | -27% | -8
Cc1cc(Oc2ccccc2)nc(-c2ccccc2O)n1 | 21 | 167% | 74% | 128%[59 µM] | 119% | 18
Cc1ccccc1C(=O)NC1(C(F)(F)F)N=C(c2ccccc2)N(C2CCCCC2)C1=O (configuration not stated) | / | 20% | -16% | -4%[59 µM] | -10% | /
Cc1ccc(C)c(-n2cc[nH]c2=S)c1 | 4 | 22% | 7% | 2µM* | 40µM* | 8
CCOC(=O)c1ccc(NC(=O)CC2Nc3ccccc3NC2=O)cc1 (configuration not stated) | / | 30% | -14% | -25%[59 µM] | -7% | /
COc1ccc(CN2CCNC(=O)C2CC(=O)NC2CCOCC2)cc1C (configuration not stated) | 1 | 45% | -22% | 40µM* | -16% | 2
O=C1/C(=C/c2cccnc2)SC(=S)N1Nc1ccccc1 | 3 | 19% | ? | 40µM* | -7% | 4
CCOc1ccc(/C(O)=C2/C(=O)C(=O)N(c3ncccn3)C2c2ccc(Cl)cc2)cc1 (configuration not stated) | -7 | 19% | ? | 50µM* | -20% | 8
CCc1nc2ccc(C(=O)NCc3cccc(Br)c3)cc2nc1CC | / | 7% | -2% | 3%[59 µM] | -16% | /
CCn1nnnc1SCC(=O)N1CCCc2ccccc21 | 2 | -10% | -3% | 3%[59 µM] | ? | 11
